Measurements taken from PubChem BioAssay AID1159580 (chemical genetic matrix, 2015).
In all, about 5,500 compounds went through this assay and about 2,000 (36%) were called active. Another 18% or so got no clear call; they are omitted. No stated cut-off is given here; in the data, active means normalized growth mostly below about 0.91 (no sharp cut-off); inconclusive means no clear call, values can overlap the other calls; inactive means mostly above about 0.92. The list shows a part of the results.

Assay: chemical genetic growth profiling, strain panel (AID 1159580);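 further: tested at 20 µM; growth read once vehicle control cultures reached saturation at 30 °C; 1 = growth at the plate median or of vehicle wells; lower values mean less growth of the strain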
Conditions: S. cerevisiae deletion strains, growth OD
[1] = locus YAL040C, strain CLN3, active compounds read low
[2] = locus YCL061C, strain MRC1 (second series), active compounds read low
[3] = locus YDR363W, strain ESC2, active compounds read low
[4] = locus YER002W, strain NOP16, active compounds read low
[5] = locus YGR078C, strain PAC10, active compounds read low
[6] = locus YJR075W, strain HOC1, active compounds read low
[7] = locus YMR307W, strain GAS1, active compounds read low
[8] = locus YNL175C, strain NOP13, active compounds read low
[9] = locus YNL197C, strain WHI3, active compounds read low
[10] = locus YNL224C, strain SQS1, active compounds read low
[11] = locus YOR083W, strain WHI5 (second series), active compounds read low
[12] = locus YPL055C, strain LGE1, active compounds read low
[13] = locus YPL241C, strain CIN2, active compounds read low
[14] = locus YAL013W, strain DEP1, active compounds read low

Measured: normalized growth

CC(C)(C)c1onc(OCP(=O)(O)O)c1CC(N)C(=O)O (stereo not drawn)
inactive: [1] 1 | [2] 0.997 | [3] 1.02 | [4] 0.996 | [5] 1.01 | [6] 1 | [7] 1.03 | locus YNL128W, strain TEP1, active compounds read low 1.03 | [8] 0.999 | [9] 1.01 | [10] 1.01 | [11] 1.06 | [12] 1 | [13] 0.999

O=C(O)C1=CCCN(CCON=C(c2ccccc2)c2ccccc2)C1
inactive: [14] 1 | [1] 1.04 | [2] 1 | locus YDR150W, strain NUM1, active compounds read low 1 | [3] 0.976 | [4] 0.97 | [5] 0.993 | [6] 1 | locus YMR263W, strain SAP30, active compounds read low 1 | [8] 0.987 | [9] 0.981 | [10] 0.993 | [11] 0.987 | [12] 1 | [13] 1

COc1ccc(CCNC[C@@H](O)c2ccc(O)cc2)cc1OC
inactive: [14] 1.01 | [1] 0.995 | [2] 0.993 | [3] 1.02 | [4] 1.01 | [7] 0.944 | locus YNL153C, strain GIM3, active compounds read low 0.999 | [8] 0.992 | [9] 0.981 | [10] 0.989 | [11] 0.986

CNCC(O)c1cccc(O)c1 (stereo not drawn)
inactive: [14] 0.992 | [1] 0.974 | [2] 0.988 | [3] 0.99 | [4] 1.01 | locus YGR229C, strain SMI1, active compounds read low 1.01 | [7] 0.968 | [8] 1.01 | [9] 0.998 | [10] 1 | locus YNL322C, strain KRE1, active compounds read low 0.976 | [11] 1.02 | [12] 0.984
